The first experiment has as its target Torsin-1A (Homo sapiens) (UniProt O14656). Description: torsin A binders from cell lysate, primary screen, small-molecule microarray, wild-type, 635/667 nm (AID 1149). Particulars: COS7 hTOR1A-WT lysate, 635 nm fluorescence, higher = more signal.
Sequence of Torsin-1A (Homo sapiens) (O14656 whole entry, looked up): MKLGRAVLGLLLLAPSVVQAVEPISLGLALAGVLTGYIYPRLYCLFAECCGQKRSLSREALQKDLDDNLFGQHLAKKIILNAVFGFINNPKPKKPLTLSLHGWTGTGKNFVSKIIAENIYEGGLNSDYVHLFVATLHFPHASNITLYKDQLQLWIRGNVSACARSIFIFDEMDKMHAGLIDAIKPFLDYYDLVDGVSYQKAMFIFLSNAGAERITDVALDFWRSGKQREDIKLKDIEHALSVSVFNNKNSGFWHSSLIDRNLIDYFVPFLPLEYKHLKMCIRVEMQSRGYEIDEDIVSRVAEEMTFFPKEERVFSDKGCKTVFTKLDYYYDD
Consider `CC=CC1=C(CO)C(=O)[C@@H]2O[C@@H]2C1=O`, for which the composite z-score was found to be 0.0039. The same measure, in the same setting: to `CO[C@H]1COC(=O)CCC[C@@H](C)[C@H](OC)COC(=O)[C@@H](C)NC(=O)CC=C[C@@H]1C` belongs 2.63. The same measure, in the same setting: under `COc1ccc(O[C@H]2C=C[C@@H](c3ccccc3)O[C@@H]2COC(=O)CCC(C)=NOC[C@@H](O)[C@H]2O[C@@H]3OC(C)(C)O[C@@H]3[C@H]2O)cc1` stands 0.624. As for `O=C(NN=C1C[C@@H](O)[C@@H](O)[C@@H]2[C@@H]3C(=O)N(Cc4ccccc4)C(=O)[C@@H]3CC[C@@H]12)OCc1ccccc1`, the composite z-score was found to be 0.815. The molecule `CCOC(=O)[C@H](CC(C)C)NC(=O)CCC1CC(OC(=O)NCc2cccc3ccccc23)CC2(CCCC(COC(=O)NCCc3ccc(Cl)cc3)O2)O1` (stereo partly drawn) gave a composite z-score of 0.549. On the same count and under the same terms, under `CO[C@@H]1C=CCC(=O)N2CCC[C@H]2C(=O)OC[C@@H](C)C(=O)OC[C@H]1C` stands -0.0067; under `CC(C)CON=C1C[C@@H](O)[C@@H](O)[C@@H]2[C@@H]3C(=O)N(C4CCCCC4)C(=O)[C@@H]3CC[C@H]12`, 0.792.

The target is the same in a further experiment. Description: small-molecule binders of mutant TOR1A in lysate, primary screen, cell lysate, small-molecule microarray, COS7 lysate, 635/667 nm fluorescence (AID 1150).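 Note: score pools 667 nm emission and signal to noise measuring lysate protein binding.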 Particulars: COS7 hTOR1A mutant lysate, 635 nm fluorescence, higher = more signal.
As for `CC(CCN1CCCc2nc(C)c(C)cc21)=NOC(C)CN1CCCCc2nc(C)c(C)cc21` (stereo not drawn), the composite z-score was 0.631. In turn, `CCN1C(=O)[C@@H]2[C@H]3C(=CC[C@@H]2C1=O)C1(OCCCO1)[C@H]1O[C@H]1[C@H]3O` came in with a composite z-score of 1.09. Still for that read-out and setting: to `Cc1ccc(S(=O)(=O)N[C@@H]2COC(=O)[C@@H](C)COC(=O)CC=C[C@H]2C)cc1` belongs 0.366; to `COC(=O)C1=C(C)N(Cc2ccccc2)[C@]23O[C@](C(=O)OC)(C(=O)N2[C@@H]1c1ccccc1)C(C(=O)OC)=C3C(=O)OC`, 0.454.

`CC(C)CON=C1C[C@@H](O)[C@@H](O)[C@@H]2[C@@H]3C(=O)N(c4ccc(F)cc4F)C(=O)[C@@H]3CC[C@H]12` showed a composite z-score of -0.0086.

As for `CCOC(=O)CCN1C(=O)[C@H]2[C@H]3[C@H](O)[C@H](O)CC(=NOCC(C)C)[C@H]3CC[C@H]2C1=O`, the composite z-score was -0.5.

As for `CC(C)=CCCC(C)=CCON=C1C[C@@H](O)[C@@H](O)[C@@H]2[C@@H]3C(=O)N(C(C)(C)C)C(=O)[C@@H]3CC[C@H]12`, the composite z-score was 0.987. In turn, `C[C@H]1CC[C@H]2C(=O)O[C@H](COc3ccc(C(C)(C)C)cc3)CN2[C@@H]1c1ccc(Br)cc1` gave a composite z-score of 0.3. `COC(=O)CC=C[C@@H](C)[C@@H](C=NO[C@@H]1O[C@H](COC(C)=O)[C@@H](OC(C)=O)[C@H](OC(C)=O)[C@H]1OC(C)=O)NS(=O)(=O)c1ccc(C)cc1`: the composite z-score amounted to 0.311. With `CCOC(=O)[C@H](CC(C)C)NC(=O)CCC1CC(OC(=O)NCc2cccc3ccccc23)CC2(CCCC(COC(=O)NCc3ccncc3)O2)O1` (stereo partly drawn), the composite z-score stood at 0.565. In turn, `CC(CCN1CCCc2nc(C)c(C)cc21)=NO[C@@H](C)c1cc(-c2c(C)cc(C)cc2C)no1` returned a composite z-score of -0.184. In turn, `O=C1[C@H]2[C@H]3[C@H](O)[C@H](O)CC(=NO[C@@H]4O[C@H](CO)[C@@H](O)[C@H](O)[C@H]4O)[C@H]3CC[C@H]2C(=O)N1c1cccc(Oc2ccccc2)c1` showed a composite z-score of 0.367. On the same count and under the same terms, under `CCOC(=O)NN=C1C[C@@H](O)[C@@H](O)[C@@H]2[C@@H]3C(=O)N(c4ccc(F)cc4F)C(=O)[C@@H]3CC[C@@H]12` stands 0.12; under `C[C@H]1CC[C@H]2C(=O)OC(CO)CN2[C@@H]1c1ccc(Br)cc1` (stereo partly drawn), 0.002; under `Cn1c(=O)n2n(c1=O)[C@H]1[C@H](O)[C@@H]3O[C@@H]3C(=NOCc3ccccc3)[C@H]1CC2`, 0.0523.

The molecule `O=c1n(-c2ccccc2)c(=O)n2n1CC[C@@H]1C(=NOCc3ccccc3)[C@H]3O[C@H]3[C@@H](O)[C@@H]12` yielded a composite z-score of -0.315. Molecule `C[C@@H]1CC[C@H]2C(=O)O[C@@H](Cc3ccccc3)CN2[C@H]1c1ccc(Br)cc1` had a composite z-score of 0.533. The molecule `CO[C@H]1COC(=O)[C@@H](C)COC(=O)[C@H](C)NC(=O)CC=C[C@H]1C` displayed a composite z-score of 0.991. Molecule `CO[C@H]1COC(=O)CC=C[C@H](C)[C@@H](OC)COC(=O)[C@@H](C)COC(=O)CC=C[C@@H]1C` had a composite z-score of 2.2. In turn, `COC(=O)CC=C[C@@H](C)[C@@H](C=NOCC[C@@H]1C=C[C@H](OC(C)=O)[C@@H](COC(C)=O)O1)NS(=O)(=O)c1ccc(C)cc1` yielded a composite z-score of 1.44. Consider `CCOC(=O)CCN1C(=O)[C@H]2[C@H]3[C@H](O)[C@H](O)CC(=NNC(=O)OCc4ccccc4)[C@@H]3CC[C@H]2C1=O`, for which the composite z-score is 0.672. `CC(C)=CCCC(C)=CCON=C1C[C@@H](O)[C@@H](O)[C@@H]2[C@@H]3C(=O)N(Cc4ccccc4)C(=O)[C@@H]3CC[C@@H]12` displayed a composite z-score of 0.293. In turn, `C[C@@H](ON=C1[C@H]2CCn3c(=O)n(-c4ccccc4)c(=O)n3[C@H]2[C@H](O)[C@@H]2O[C@H]12)c1cn([C@@H]2COC[C@H]2O)nn1` registered a composite z-score of 0.63. In turn, `COc1cc(O)c(C(=O)C=Cc2ccc3c(c2)OCO3)c(OC)c1` gave a composite z-score of -0.19. For `COC(=O)CC=C[C@@H](C)[C@@H](C=NO[C@H](C)c1cn([C@H](CO)Cc2ccccc2)nn1)NS(=O)(=O)c1ccc(C)cc1`, the composite z-score came out at 1.8.

Consider `COc1ccc(O[C@H]2C=C[C@@H](c3ccccc3)O[C@@H]2COC(=O)CCC(C)=NO[C@@H]2O[C@H](COC(C)=O)[C@@H](OC(C)=O)[C@H](OC(C)=O)[C@H]2OC(C)=O)cc1`, for which the composite z-score was 0.21.

Take `CCOC(=O)NN=C1C[C@@H](O)[C@@H](O)[C@@H]2[C@@H]3C(=O)N(Cc4ccc5c(c4)OCO5)C(=O)[C@@H]3CC[C@H]12`: the composite z-score was -0.282. Molecule `CCOC(=O)[C@H](CC(C)C)NC(=O)CCC1CC(OC(=O)NCc2cccc3ccccc23)CC2(CCCC(COC(=O)NCCC(C)C)O2)O1` (stereo partly drawn) displayed a composite z-score of 0.185. In the case of `CC(C)=CCCC(C)=CCON=C1C[C@@H](O)[C@@H](O)[C@@H]2[C@@H]3C(=O)N(C[C@@H]4CCCO4)C(=O)[C@@H]3CC[C@H]12`, the composite z-score is 1.33. On to `CC=CC1=C(CO)C(=O)[C@@H]2O[C@@H]2C1=O`, for which the composite z-score is -0.579. Still for that read-out and setting: to `CO[C@H]1COC(=O)CCC[C@@H](C)[C@H](OC)COC(=O)[C@@H](C)NC(=O)CC=C[C@@H]1C` belongs 1.5; to `COc1ccc(O[C@H]2C=C[C@@H](c3ccccc3)O[C@@H]2COC(=O)CCC(C)=NOC[C@@H](O)[C@H]2O[C@@H]3OC(C)(C)O[C@@H]3[C@H]2O)cc1`, 0.891; to `O=C(NN=C1C[C@@H](O)[C@@H](O)[C@@H]2[C@@H]3C(=O)N(Cc4ccccc4)C(=O)[C@@H]3CC[C@@H]12)OCc1ccccc1`, 0.819.

In turn, `CCOC(=O)[C@H](CC(C)C)NC(=O)CCC1CC(OC(=O)NCc2cccc3ccccc23)CC2(CCCC(COC(=O)NCCc3ccc(Cl)cc3)O2)O1` (stereo partly drawn) displayed a composite z-score of 0.372.

Consider `CO[C@@H]1C=CCC(=O)N2CCC[C@H]2C(=O)OC[C@@H](C)C(=O)OC[C@H]1C`, for which the composite z-score turned out to be 0.652. Same read-out and setting: under `CC(C)CON=C1C[C@@H](O)[C@@H](O)[C@@H]2[C@@H]3C(=O)N(C4CCCCC4)C(=O)[C@@H]3CC[C@H]12` stands 0.375.
